Drawing on the GenesisPotency data set, this text covers outcome for 1 molecule.

In all, about 290,000 compounds went through this assay and about 2,100 (0.72%) were called active. Not shown: some 4% with an inconclusive outcome. The call rests on the fitted dose curve; in most records, active means well fitted inhibition curve with a large enough effect; inconclusive means small, poorly fitted or top-dose-only effect, or effect the other way; inactive means flat fitted curve, though single readings scatter. The sample as a whole holds a higher share of actives than the screen did.

Sequence of Fructose-bisphosphate aldolase, Giardia intestinalis (strain ATCC 50803 / WB clone C6) (A8B2U2 whole entry, looked up, natural form): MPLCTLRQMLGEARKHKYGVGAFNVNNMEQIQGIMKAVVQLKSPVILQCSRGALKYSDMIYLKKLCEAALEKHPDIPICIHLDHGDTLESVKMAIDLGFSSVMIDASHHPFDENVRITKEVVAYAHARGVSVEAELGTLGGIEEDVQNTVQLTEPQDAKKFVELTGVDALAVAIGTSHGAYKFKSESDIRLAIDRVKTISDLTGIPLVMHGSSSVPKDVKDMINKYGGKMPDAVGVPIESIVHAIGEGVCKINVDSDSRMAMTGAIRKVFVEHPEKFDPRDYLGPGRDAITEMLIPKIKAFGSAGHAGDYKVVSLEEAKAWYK

This assay addresses Fructose-bisphosphate aldolase, Giardia intestinalis (strain ATCC 50803 / WB clone C6) (UniProt A8B2U2). The assay can be described thus: qHTS Assay for Inhibitors of Fructose-1,6-bisphosphate Aldolase from Giardia Lamblia.
`N.N.[Cl][Pt][Cl]`: the molecule was called active.
